Experimental findings from PubChem BioAssay AID2391 (Southern Research Specialized Biocontainment Screening …, 2010) are described below.

The campaign covered roughly 310,000 compounds. About 410 (0.13%) were called active. About 2% were inconclusive and are not listed. No rule for the calls is given here. A selection follows. Entries with a potency or affinity are not part of this list.

The experiment is described as follows: RSV antiviral activity via CPE protection, HEp-2 cells, primary 10 µM value included (AID 2391). The settings on record: RSV-induced CPE inhibition, at 10 µM, stronger effect = higher value.
Turning to `COc1cc(OC)cc(C(=O)NC(=S)N2CCCCC2c2cccnc2)c1` (stereo not drawn), the CPE inhibition was -0.07% (inactive).
With `CCN1CCN(c2ccc(S(=O)(=O)N3CCCCC3)cc2NC(=O)CC(C)c2ccccc2)CC1` (stereo not drawn) the figure was -2.47% (inactive); with `Cc1ccsc1C(=O)OCC(=O)NC1CCCCC1C` (stereo not drawn), 1.57% (inactive).
On to `CC1CN(C(C)C)C(C)CC1OC(=O)c1ccccc1` (stereo not drawn), for which the CPE inhibition was -0.34% (inactive).
With `COC(=O)c1ccc(COn2c(=O)c(C)[n+]([O-])c3ccccc32)cc1` the figure was 2.27% (inactive); with `O=C(COc1ccc(Br)cc1Cl)NNC(=O)c1ccccc1`, -0.21% (inactive); with `O=c1[nH]c(COc2ccc(Cl)cc2Cl)nc2ccccc12`, 20.4% (inactive).
With `Cc1nc2c(C)cccn2c(=O)c1NC(=O)c1ccc2c(c1)OCO2` the figure was -0.9% (inactive); with `COc1cccc(CN(C(=O)c2ccccc2)C2CCS(=O)(=O)C2)c1` (stereo not drawn), 1.28% (inactive); with `N#CC(c1ccccc1)c1cccc(Cl)n1` (stereo not drawn), -0.33% (inactive).
With `COc1ccc(C(=O)N2CC(c3ccccc3)CC2=O)cc1` (stereo not drawn) the figure was 1.75% (inactive).
Regarding `O=C1CC(c2ccccc2)CN1C(=O)c1ccccc1` (stereo not drawn), the CPE inhibition is 0.02% (inactive).
With `Cc1c(C(=O)N2CCC(C)CC2)sc2ncn(CC(=O)N3CCC(C)CC3)c(=O)c12` the figure was 3.53% (inactive); with `Cc1ccc(-c2nnn(CC(=O)N(CC(=O)NC3CCCC3)c3ccc(F)cc3)n2)o1`, 2.25% (inactive).
In the case of `CC1Cc2ccccc2N1S(=O)(=O)c1cccc(C(=O)NCCCO)c1` (stereo not drawn), the CPE inhibition is -0.32% (inactive).
On to `Cc1cc(C[n+]2ncsc2N)c2ncccc2c1`, for which the CPE inhibition was 18.8% (inactive).
In the case of `Cc1cc(C[n+]2cc(Br)ccc2N)c2ncccc2c1` it was 81% (inactive); in that of `Nc1ccc(Cl)c[n+]1Cc1cccc2cccnc12`, 50.2% (inactive).
With `Nc1scn[n+]1Cc1cccc2cccnc12`, the CPE inhibition is 19.5% (inactive).
With `CCCC(=O)OC1CC(C)N(C(=O)c2ccccc2)c2ccc(C)cc21` (stereo not drawn) the figure was 7.5% (inactive).
In the case of `COc1ccc(CCNC(=O)COc2cc(C)cc3oc(=O)cc(C)c23)cc1` it was 2.6% (inactive); in that of `Cc1c(-c2ccccc2)nc2ccccc2c1C(=O)O`, 0.81% (inactive).
In the case of `Cc1c(-c2ccccc2Cl)nc2ccccc2c1C(=O)O` it was 1.54% (inactive).
`NC(=O)CC(NC(=O)Cc1ccc(Br)cc1)c1ccc(NCCN2CCCC2)c([N+](=O)[O-])c1` (stereo not drawn): the CPE inhibition is 0.07% (inactive).
On to `CC(Oc1ccc(Cl)cc1Cl)C(=O)NNC(=O)C(=O)N1CCCC1` (stereo not drawn), for which the CPE inhibition was 7.07% (inactive).
With `COC(=O)NNC(=O)C(C)Oc1ccc(Cl)cc1Cl` (stereo not drawn), the CPE inhibition is 0.74% (inactive).
With `COc1ccc(CCn2c(C)cc(C(=O)COC(=O)c3ccc(NC(=O)CC#N)cc3)c2C)cc1` the figure was 4.94% (inactive).
Regarding `COc1ccc(C(=O)OCCc2ccc(O)cc2)cc1`, the CPE inhibition is 1.11% (inactive).
With `Cc1cc(-c2cc(C(=O)NCc3ccccc3)on2)nc(S(C)(=O)=O)n1` the figure was 2.46% (inactive); with `Cc1ccccc1N(C(=O)CNC(=O)c1ccco1)C(C(=O)NC1CCCCC1)c1ccncc1` (stereo not drawn), 0.97% (inactive); with `CC(=O)NCCNC(=O)c1ccc(Cn2c(=O)[nH]c3ccsc3c2=O)cc1`, 0.58% (inactive).
Turning to `O=[N+]([O-])c1ccc(Cl)c(S(=O)(=O)Nc2ccc(-c3ccc(N4CCOCC4)nn3)cc2)c1`, the CPE inhibition is 0.86% (inactive).
In the case of `O=[N+]([O-])c1ccc(Cl)c(S(=O)(=O)Nc2cccc(-c3ccc(N4CCCC4)nn3)c2)c1` it was 55% (inactive).
Consider `O=S(=O)(Nc1ccc(-c2ccc(N3CCOCC3)nn2)cc1)c1cc(Cl)ccc1Cl`, for which the CPE inhibition was 1.29% (inactive).
With `Cc1ccc([N+](=O)[O-])cc1S(=O)(=O)Nc1cccc(-c2ccc(N3CCOCC3)nn2)c1` the figure was 30.8% (inactive); with `COc1ccccc1OCCn1ccnc1`, 0.82% (inactive).
Take `O=C(CC1C(=O)NCCN1Cc1cccc(Oc2ccccc2)c1)NCCn1cccn1` (stereo not drawn): the CPE inhibition is 1.61% (inactive).
With `CCn1ncc(CNC(=O)C2(C)CC2(Cl)Cl)c1C` (stereo not drawn) the figure was 2.51% (inactive).
In the case of `O=C(O)/C=C/C(=O)NCCC(c1ccccc1)c1ccccc1` it was -0.16% (inactive); in that of `O=C(Nc1ccccc1)Nc1ccc(NC(=O)c2ccccc2O)cc1`, 1.31% (inactive).
With `O=C(Nc1cccnc1)c1ccc(Cl)c(S(=O)(=O)N2CCCCC2)c1` the figure was 10.1% (inactive).
In the case of `COc1cc(/C=C/c2cc(C(=O)O)c3ccccc3n2)cc(OC)c1O`, the CPE inhibition is -0.63% (inactive).
For the compound `CCOc1cc(/C=C/c2cc(C(=O)O)c3ccccc3n2)ccc1OC`, the CPE inhibition was 4.82% (inactive).
As for `COc1ccc(C2NC(=O)NC(C)=C2C(C)=O)cc1` (stereo not drawn), the CPE inhibition was 2.63% (inactive).
As for `Cc1cc(Nc2ccccc2)nc(-c2ccccc2O)n1`, the CPE inhibition is 21.2% (inactive).
As for `Cc1cc(Nc2ccc(Cl)cc2)nc(-c2ccccc2O)n1`, the CPE inhibition is 14.1% (inactive).
In the case of `C[C@H]1CCC(=O)N(CCSc2ccc(Br)cc2)CC1` it was 0.08% (inactive); in that of `CC(C)(C)c1n[nH]c2c1CCCC2`, 3.59% (inactive).
With `COc1ccc2c(c1)-c1nc(NC(=O)c3ccco3)sc1CC2` the figure was 45.2% (inactive); with `COc1ccc2c(c1)Cc1sc(NC(=O)c3cccs3)nc1-2`, 7.1% (inactive); with `Cc1nnc(SCC(=O)N2CCc3ccccc3C2)n1-c1ccccc1`, 2.35% (inactive).
With `Cc1cc(C)c(NC(=O)CSc2nc3ccccc3c(=O)n2CCCN2CCOCC2)c(C)c1`, the CPE inhibition was -0.42% (inactive).
For `COc1ccc(CNC(=O)C(C)Sc2nc3ccccc3c(=O)n2CCCN2CCOCC2)cc1` (stereo not drawn), the CPE inhibition is -1.12% (inactive).
As to `C/C(N)=C(/C#N)C(=O)COC(=O)C(NS(=O)(=O)c1ccc(Cl)cc1)C(C)O` (stereo not drawn), the CPE inhibition is 0.82% (inactive).
As for `Cc1cc(C(=O)N2CCCC(N3CCN(c4cccc(Cl)c4)CC3)C2)nn1C` (stereo not drawn), the CPE inhibition is -0.33% (inactive).
With `Cc1ccc(OCCCn2ccnc2)cc1C` the figure was 0.08% (inactive); with `COc1cc(N)c(Cl)cc1C(=O)OCC(=O)Nc1cccnc1Cl`, 0.52% (inactive); with `COc1cc2c(cc1OC)[C@H](C)N(C(=O)CSc1nc(O)c(C(C)C)c(=O)[nH]1)CC2`, 0.69% (inactive).
With `O=C(/C=C/c1c(F)cccc1Cl)N1CCOCC1` the figure was 0.12% (inactive).
In the case of `O=C(/C=C/c1ccc(OCCCF)cc1)N1CCOCC1` it was 2.87% (inactive); in that of `Cc1cc(C)n(-c2ccc(C(=O)OCC(=O)NCc3ccc(F)cc3)cc2)n1`, 0.92% (inactive).
Regarding `Cc1nc(-c2noc(-c3cccc(Cl)c3)n2)c(C(F)(F)F)o1`, the CPE inhibition is 1.74% (inactive).
In the case of `CC(Nc1ccc2c(c1)OCCO2)C(=O)N1CCc2ccccc21` (stereo not drawn) it was 3.03% (inactive); in that of `CC(C(=O)N1CCc2ccccc21)n1cccc1` (stereo not drawn), 1.93% (inactive); in that of `CCOc1ccc(Br)cc1S(=O)(=O)Nc1ccc(C(=O)OCC(=O)Nc2ccc(C#N)cc2)cc1`, 2.94% (inactive).
As for `O=C(NC1CCN(S(=O)(=O)c2cccc(Cl)c2)CC1)C1CCCCC1`, the CPE inhibition is 1.22% (inactive).
As to `CCOc1ccc(S(=O)(=O)NCCC(=O)Nc2nnc(C)s2)cc1`, the CPE inhibition was 1.74% (inactive).
Take `CCCOc1ccc(N2C(=O)CC(N(Cc3ccccc3)N=O)C2=O)cc1` (stereo not drawn): the CPE inhibition is -0.02% (inactive).
With `CCCOc1ccc(N2C(=O)CC(N(CCc3ccc(OC)cc3)C(=O)c3ccccc3)C2=O)cc1` (stereo not drawn), the CPE inhibition is 3.8% (inactive).
With `N#C/C(=C\c1ccccc1O)C(=O)Nc1ccccn1` the figure was 9.95% (inactive); with `Cc1cc([N+](=O)[O-])cc(C)c1OCC(=O)N/N=C/c1ccc(OC(=O)c2ccccc2)cc1`, 10.1% (inactive); with `COc1cc(/C=N/NC(=O)COc2c(C)cc([N+](=O)[O-])cc2C)ccc1OC(=O)c1ccccc1Br`, 5.39% (inactive).
In the case of `Cc1ccc(-n2c(=O)c3c(C)c(C)sc3n(Cc3cc(=O)n4ccccc4n3)c2=O)cc1C` it was 11.6% (inactive).
As for `CCOc1ccc(-n2c(=O)c3sccc3n(Cc3ccc(C)cc3)c2=O)cc1`, the CPE inhibition is 2.63% (inactive).
Take `COc1cc(-n2c(=O)c3ccccc3n(Cc3cc(=O)n4ccccc4n3)c2=O)cc(OC)c1OC`: the CPE inhibition is 2% (inactive).
With `Cc1sc2c(c1C)c(=O)n(-c1ccc(Cl)cc1)c(=O)n2Cc1cc(=O)n2ccccc2n1` the figure was 8.46% (inactive); with `O=c1c2sccc2nc(SCc2cc(=O)n3ccccc3n2)n1Cc1ccccn1`, 0.36% (inactive).
In the case of `Cc1ccc(-n2c(=O)c3c4c(sc3n(Cc3cc(=O)n5ccccc5n3)c2=O)CCC4)cc1C` it was 9.89% (inactive); in that of `Cc1sc2ncnc(N3CCC(C(=O)Nc4ccc(Br)cc4Br)CC3)c2c1C`, 10.1% (inactive); in that of `CCOC(=O)c1cc(-c2ccccc2)n(Cc2cc(CC)no2)n1`, 2.08% (inactive).
For `Cc1ccc(-n2nc3c(c2NC(=O)c2ccco2)CS(=O)(=O)C3)cc1`, the CPE inhibition is 1.04% (inactive).
With `Cc1ccc(S(=O)(=O)Nc2ccncc2)c(C)c1N(C)S(=O)(=O)c1ccc(Cl)cc1` the figure was 3.66% (inactive); with `CCOC(=O)c1c(C)nc2c(c1-c1cc(OC)ccc1OC)C(=O)c1ccccc1-2`, 0.88% (inactive); with `CN(C)[C@@H]1CCC[C@@H]1OC(=O)C(c1ccccc1)c1ccccc1`, 1.33% (inactive).
With `COc1ccc(C(=O)NCc2nnc(SCC(=O)Nc3cc(C)on3)o2)cc1OC` the figure was 0.22% (inactive); with `Cc1ccccc1-c1cc2nc(C)c(C)c(=O)n2[nH]1`, 2.53% (inactive); with `Cc1cccnc1NC1CCCCC1`, 0.99% (inactive).
With `COc1ccc(NC(=O)COc2ccccc2C(=O)NCC(c2ccccc2)N(C)C)cc1Cl` (stereo not drawn) the figure was 0.1% (inactive).
Regarding `O=C(/C=C/c1c(Cl)cccc1Cl)Nc1ccncc1`, the CPE inhibition was 15.2% (inactive).
In the case of `CN(C)c1ccc(NC(=O)/C=C/c2ccccc2Cl)cc1` it was 4.05% (inactive).
In the case of `CCCCNCc1cc(Br)c(OCC(=O)N2CCOCC2)c(OC)c1` it was 0.24% (inactive).
As for `O=C(O)Cc1ccc(NC(=O)c2ccc3c(c2)C(=O)N(Cc2ccco2)C3=O)cc1`, the CPE inhibition was 1.76% (inactive).
For the compound `O=C(Nc1ccc2c(c1)CCC2)C1CCCN(c2ncccn2)C1` (stereo not drawn), the CPE inhibition is -1.9% (inactive).
